Tgondii IFNg: T. gondii growth inhibition under IFN-gamma. Toxoplasma gondii growth in IFN-gamma-treated host cells; active compounds read low. activity change, negative = inhibition, % (concentration not given with the values). actives 3.8% (n = 69,000); in the data active = activity change below about -70%, passing the limit was not always enough;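 note: host cells are HeLa cells infected with Toxoplasma gondii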
Of the large screens only hits and unclear results are named; the others gave an inactive call; ! = not active in a repeat. The sample as a whole holds a higher share of hits than the screen did.

Cc1nc(CNC(=O)C(C)Cn2cccn2)cs1 (configuration not stated)	none
CN1C2CCN(Cc3ccoc3)CC2C[C@H]1CN1CCCC1 (some centres not stated)	none
COC(=O)c1c(NCc2ccc(F)cc2)c2cccc(Cl)c2[nH]c1=O	Tgondii IFNg -87.7
COc1cc(C(F)(F)F)cc(C(F)(F)F)c1C(N)=O	none
Cc1cc2nc3ccccc3c(=O)n2c(SCc2ccc(Cl)cc2Cl)n1	none
COc1nccnc1NCCc1cc(=O)[nH]c(C23CC4CC(CC(C4)C2)C3)n1	none
FC(F)(F)c1ccccc1-n1ccnc1	none
Cc1ccc(OCCNC(=O)c2ccc(C(C)(C)C)cc2)cc1C	none
Nc1cnc(-c2ccc(-c3ccn[nH]3)cc2)cn1	none
O=C(Cn1c(=O)cc(C(=O)N2CCCC2)c2ccccc21)Nc1cccc(Br)c1	none
O=C(c1ccc2nc(NC(=O)C34CC5CC(CC(C5)C3)C4)sc2c1)N1CCCCC1	Tgondii IFNg -85
CCNC1CCc2c(c(C(=O)NC)nn2Cc2ccccc2)C1 (configuration not stated)	none
Clc1ccc(-c2nc(N3CCCc4ccccc43)c3ccccc3n2)cc1	none
CCN(CC)c1ncnc2c1cnn2CC(=O)Nc1ccc(Cl)cc1C	none
COC(=O)c1ccc(Cl)cc1NC(=O)c1c(-c2c(F)cccc2Cl)noc1C	none
Cc1nc(-c2cccc(-c3cccc4ccnn34)c2)no1	none
Cn1nc(C(F)(F)F)c(-c2ccc(F)cc2)c1NC(=O)Nc1ccccc1	none
CC(C)[C@H](N)C(=O)OCCOCn1cnc2c(=O)[nH]c(N)nc21	none
Fc1cccc(NC(=S)Nc2ccc3ccccc3c2)c1	Tgondii IFNg -87.7
Cc1cccc(C(=O)N2CCC3(CCC(C(=O)N4CCCC4)O3)CC2)n1 (configuration not stated)	none
O=S(=O)(c1ccccc1)N1CC2CN(Cc3ccc(Cl)cc3)C2C1 (configuration not stated)	Tgondii IFNg -106
COc1ccc(-c2nc(Cc3noc(-c4ccccc4F)n3)c(C)o2)cc1	Tgondii IFNg -113
CN(Cc1noc(C2CCC2)n1)C(=O)COc1cccnc1	none
Fc1cnc(N2CCO[C@@H]3[C@H]2CC[C@H]3Oc2ccccn2)nc1	none
Cc1ccc(S(=O)(=O)Nc2cc(=O)[nH]c(SCc3ccccc3Cl)n2)cc1	none
COc1ccc2[nH]c3c(c2c1)CCNC3=O	Tgondii IFNg -89
CC(O)c1ccc(-c2cccc(-n3cccn3)c2)cc1 (configuration not stated)	none
Cc1cc2c(SCC(=O)c3ccc(F)cc3)ncnc2s1	none
Cc1ccc(-c2nc(NC(=O)c3cncc(-c4cccs4)c3)sc2C)cc1Cl	none
O=C(Nc1ccccc1-c1nc(-c2ccccc2)no1)c1cccnc1	none
CC(C)c1ccc(S(=O)(=O)N2CC3CCC2C3OCCN(C)C)cc1 (configuration not stated)	none
CCOC(=O)c1c(C)nc2ccccc2c1C(=O)O	none
COc1cc2ncc(-c3ccccc3)nc2cc1OC	Tgondii IFNg -85
CCSc1nnc(C2CCN(Cc3nnnn3CCc3ccccc3)CC2)n1C	none
c1ccc(-c2ccsc2-c2ccccc2)cc1	none
Cc1cc(C)cc(N2CCN(C(=O)C3CCOC3)CC2=O)c1 (configuration not stated)	none
CCCNC(=O)N(C)C[C@H]1Oc2cc(C#C[C@H](C)O)ccc2S(=O)(=O)N([C@@H](C)CO)C[C@H]1C	none
COc1ccc(CC(=O)NCCc2sc(-c3cccc(F)c3)nc2C)cc1OC	none
Cc1nc(C)c(C(=O)N2CCc3cc(-c4csc(C5CC5)n4)ccc32)s1	Tgondii IFNg -109.0
FC(F)(F)c1cccc(-n2cnnn2)c1	none
COc1ccc(OC)c(-c2cc(N)nc3[nH]ccc23)c1	none
COc1ccc(-c2nc3c(s2)CN(S(=O)(=O)c2ccccc2Cl)CC3)cc1	Tgondii IFNg -86
CCOC(=O)c1sc(NC(=O)CSc2n[nH]c(-c3ccccn3)n2)c(C#N)c1C	Tgondii IFNg -107.6
Cc1nc2ccccc2nc1SCC(=O)Nc1ccccc1OC(C)C	Tgondii IFNg -87.7
CO[C@@H]1CN(C)C(=O)c2cc(NC(=O)C3CC3)ccc2OC[C@H](C)N(Cc2cc(F)ccc2F)C[C@@H]1C	none
CC(=O)c1ccccc1-c1ccccc1C(=O)NC(C)C	none
C=C(NC(=O)C(=C)NC(=O)c1csc(C2=N[C@H]3c4csc(n4)[C@H]4NC(=O)c5csc(n5)[C@H]([C@@](C)(O)[C@@H](C)O)NC(=O)[C@H]5CSC(=N5)/C(=C/C)NC(=O)[C@H]([C@@H](C)O)NC(=O)c5csc(n5)[C@]3(CC2)NC(=O)[C@H](C)NC(=O)C(=C)NC(=O)[C@H](C)NC(=O)[C@H](C(C)CC)N[C@@H]2C=Cc3c([C@H](C)O)cc(nc3[C@H]2O)C(=O)O[C@@H]4C)n1)C(N)=O (some centres not stated)	none
O=C(COc1cccnc1)N1CCn2nc(C(=O)N3CCCC3)cc2C1	none
Clc1ccc(CSc2n[nH]c(-c3ccccn3)n2)cc1	none
Cc1cccc(N2CCN(C(c3ccccc3)c3nnnn3Cc3ccco3)CC2)c1C (configuration not stated)	none
COc1ccc(CCNC(=O)C2CCCN2C(=O)Nc2ccc(C)cc2)cc1OC (configuration not stated)	none
O=c1[nH]ncc(N2CCCC2)c1-c1cccc2ccnn12	none
CCc1ccccc1NC(=O)NCC(c1cccnc1)c1c[nH]c2ccccc12 (configuration not stated)	none
O=C(O)c1ccc2nc(-c3ccccn3)[nH]c2c1	none
CCCNC(=O)c1nc(Nc2ccc(CC)cc2)c2ccccc2n1	Tgondii IFNg -83
c1ccc(CN2CCO[C@H]3[C@H]2CC[C@H]3OCCCn2cccn2)cc1	none
CCOc1cccc(C2c3[nH]c4ccccc4c3CCN2C(=O)c2cc(OC)c(OC)c(OC)c2)c1 (configuration not stated)	none
CCCCN(CCCC)c1ncnc2c1sc1nc3c(cc12)COC(C)(C)C3	Tgondii IFNg -103
CC(C)N(C)Cc1ncn2c1CN(C(=O)c1cnccn1)CCC2	none
CCCN1C[C@H](C)[C@@H](OC)CN(C)C(=O)c2cc(NC(=O)C3CCC3)ccc2OC[C@@H]1C	none
CCc1ccccc1NC(=O)c1nc(Nc2ccc(C)cc2)c2ccccc2n1	Tgondii IFNg -86
CC(C)C(=O)NCc1csc(C2CCCN(C(=O)CCc3ccccc3)C2)n1 (configuration not stated)	none
COCCC(=O)Nc1ccc(-c2nc(Cn3cccn3)c(C)o2)cc1	none
Cc1cnc(N2CCC3(c4ccccc4)CN(S(C)(=O)=O)CC3C2)nc1 (configuration not stated)	none
CC(Cc1ccccn1)NC(=O)CCN1C(=O)c2ccccc2S1(=O)=O (configuration not stated)	none
Cc1ccc(NC(=O)CN2C(=O)CCc3cc(S(=O)(=O)N4CCCCC4C)ccc32)cc1F (configuration not stated)	none
O=C(COc1ccc(Cl)cc1Cl)N[C@H]1C[C@H]2C(=O)NCC(=O)N2C1	none
C#CCN(Cc1nc(-c2ccc(F)cc2F)oc1C)C1CCCCC1	none
FC(F)(F)c1ccc(-c2nnc(COc3ccccc3Cl)o2)cc1	none
O=C(NC12CC3CC(CC(C3)C1)C2)N1CCC2(CC1)Nc1cc(F)ccc1-n1cccc12	none
Cc1ncc(-c2ccncc2)c(CN(C)C(=O)c2sc(C)nc2C)n1	none
O=C1OCCN1/N=C/c1ccc([N+](=O)[O-])o1	none
O=S(=O)(Oc1ccccc1N1CCCCC1)c1ccc(-c2ccccn2)s1	none
COc1cc(C(=O)NC2(Cc3ccc(C)cc3)CC2)ccc1O	none
O=c1[nH]nc(CCc2ccccc2O)n1C1CCCCC1	none
O=C1COC2(COCCN(CCO)C2)CN1c1ccsc1 (configuration not stated)	none
Cc1csc2ncnc(-c3cccc4[nH]ccc34)c12	Tgondii IFNg -74

High-throughput results: PubChem, Broad Institute
